Statin myotox sup = suppressors of simvastatin-induced myotoxicity in C2C12 myotubes; AID 602340; actives 0.78% (n = 330,000); rescue of ATP level, % at 7.49 µM; ATP luminescence, 48 h; scaled: DMSO 0, geranylgeraniol control 100;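 active = mean ATP rescue above about 67%, or every replicate alone reaching that limit, limit read from the data, passing the limit was not always enough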;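 note: myotubes were challenged with 10 µM simvastatin during compound exposure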
F508del corr = CFTR F508del correction in bronchial cells | CFBE cells, YFP halide quenching; stimulated with forskolin plus potentiator P3; % fluorescence drop versus neutral controls | activity (quench increase), % at 7.58 µM | actives 0.36% (n = 350,000) | AID 720511;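 active = mean added fluorescence quench of at least 8% versus neutral control, with both replicates also reaching 8%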;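 note: cells transiently co-express mutant CFTR-F508del with the halide-sensitive YFP; corrector assay measuring rescue of mutant channel to the surface after 24 h compound exposure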
ARNT TACC3 PPI = disruptors of human ARNT/TACC3 interaction. Q9Y6A5. AlphaScreen His-ARNT PAS-B/GST-TACC3 binding, luminescence; TACC3 fragment carries E629A point mutation. inhibition, % at 9.99 µM. actives 0.66% (n = 390,000);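 active = mean inhibition of replicates at least 50% and at least half of replicates each reaching 50%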
PglD inh = PglD (C. jejuni) enzyme inhibition | purified PglD enzyme, DTNB colorimetric CoA detection | inhibition, % at 12.5 µM | actives 0.098% (n = 360,000) | AID 602405; in the data active = inhibition above about 16%, passing the limit was not always enough
ARNT Alpha ctr-1 = counter-screen for ARNT/TACC3 inhibitors: AlphaScreen artifacts; shares compounds with ARNT TACC3 PPI; His-ARNT PASB-GST AlphaScreen artifact counter-screen, luminescence; AC50, µM (highest dose often 68 µM); actives 50% (n = 1,200); AID 651705;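 active = every separate test run was called active for a drop in luminescence, with AC50 within twice the top valid dose, actives reach about 71 µM in these data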
ARNT Alpha ctr-2 = produces AlphaScreen artifacts in ARNT-TACC3 counter-screen | Dual-tagged His-ARNT PASB-GST AlphaScreen artifact counter-screen | AID 720564 | actives 70% (n = 45) | shares compounds with ARNT TACC3 PPI | AC50, µM;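 active = luminescence drop, with half-maximal potency fitted within twice the sample's top valid dose, cut at about 70 µM in these data; inactive = the rest, including signal moving the wrong way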
A number is an active result; i = inactive; nt = no result shown; + = active, no number. Only some compounds are listed: those with a hit (about 1.4% of all), similar ones and a draw of the others.

SMILES | Statin myotox sup | F508del corr | ARNT TACC3 PPI | PglD inh | ARNT Alpha ctr-1 | others
Cc1noc(C)c1S(=O)(=O)Nc1cccc2c1O[C@H](CN(C)S(=O)(=O)c1ccccc1)[C@H](C)CN([C@@H](C)CO)C2=O | i | i | i | i | nt
O=C(c1cccc(C(=O)N2CCN(Cc3ccccc3)CC2)c1)N1CCN(Cc2ccccc2)CC1 | i | nt | i | i | nt
O=C(COC(=O)c1n[nH]c2ccccc12)Nc1ccc([N+](=O)[O-])cc1 | nt | nt | i | nt | nt
C/C=C/c1ccc([C@@H]2[C@H](CO)N(C(C)=O)C23CN(S(C)(=O)=O)C3)cc1 | nt | i | nt | nt | nt
COc1ccc(NC(=O)CSc2n[nH]c(-c3ccccn3)n2)cc1 | i | i | 58 | i | 6.9µM
O=C(C[C@H]1CC[C@@H]2[C@H](COC[C@@H](O)CN2Cc2nccs2)O1)NCc1ccccc1F | i | i | i | i | nt
COc1ccc(C#Cc2cnc3c(c2)C(=O)N([C@@H](C)CO)C[C@@H](C)[C@@H](CN(C)C(=O)CN(C)C)O3)cc1 | i | i | nt | i | nt
COc1ccc(C#Cc2ccc([C@H]3[C@@H](CO)N4C(=O)CN(C(=O)c5cccnc5)C[C@@H]34)cc2)cc1 | nt | i | nt | nt | nt
CC1=NN(C(N)=S)C(=O)C1N=Nc1ccccc1C (configuration not stated) | i | nt | i | i | nt
O=C(N[C@H]1CC[C@H](CCn2cc(-c3ccccn3)nn2)O[C@@H]1CO)c1ccccc1 | i | i | 74 | i | 34µM
O=C(C[C@H]1C=C[C@@H](NC(=O)Nc2cccc(F)c2)[C@@H](CO)O1)NCC1CC1 | i | i | i | i | nt
COc1ccc(OCC2CNC(=O)O2)cc1 (configuration not stated) | nt | nt | i | nt | nt
O=C(NCCCn1ccnc1)c1cc2cc([N+](=O)[O-])ccc2oc1=O | nt | nt | 54 | nt | i
O=C(Nc1cccnc1)c1cc(-c2ccccc2)on1 | i | nt | i | i | nt
COc1ccccc1C(=O)NCC(=O)OC(C)C(=O)NC1CCCCC1C (configuration not stated) | i | i | i | i | nt
COc1cc(C2C(C#N)=C(N)Oc3n[nH]c(C)c32)ccc1OC(=O)c1ccccc1 (configuration not stated) | i | nt | 60 | i | i
Cc1ccc(C(=O)Nc2nc(-c3ccccn3)cs2)o1 | nt | i | 60 | nt | 23µM | ARNT Alpha ctr-2=9.9
COc1cc(NC(=O)C(=O)Nc2ccc3nc4n(c(=O)c3c2)CCCCC4)cc(OC)c1OC | i | i | 50 | nt | i
Cc1ccc(S(=O)(=O)N2CCOCC2)cc1NC(=O)CNCc1ccccn1 | i | i | 65 | i | 50µM
COc1ccccc1-c1nc(SCC(=O)Nc2ccccc2)n[nH]1 | i | i | i | i | nt
CN1CCN(S(=O)(=O)c2cccc(C(=O)Nc3sccc3C(N)=O)c2)CC1 | i | i | 46 | i | 44µM
O=C(NCc1ccco1)C(c1ccccc1)N(Cc1cccnc1)C(=O)Cn1nnc2ccccc21 (configuration not stated) | i | nt | i | i | nt
CC(C)Cc1nnc(NC(=O)c2cccc(S(=O)(=O)N3CCN(C)CC3)c2)s1 | i | i | i | i | nt
O=C(CSc1n[nH]c(=O)[nH]c1=O)N/N=C/c1ccccc1O | nt | nt | 52 | nt | i
CCOc1ccc(Nc2nc(N)nc(CN(C)C3CCCCC3)n2)cc1 | nt | nt | 63 | i | i
SMILES | Statin myotox sup | F508del corr | ARNT TACC3 PPI | PglD inh | ARNT Alpha ctr-1 | others
CN1C(=S)N2CCCN2C1c1ccccc1 (configuration not stated) | i | i | i | i | nt
c1ccc(-c2ccc(SCc3cccnc3)nn2)nc1 | nt | i | 58 | nt | 14µM
C[C@H]1CN([C@@H](C)CO)C(=O)Cc2cc(NC(=O)Cc3cn(C)c4ccccc34)ccc2O[C@@H]1CN(C)S(=O)(=O)c1cccs1 | i | i | i | i | nt
N[C@@H]1CC[C@H](CCn2cc(-c3ccccn3)nn2)O[C@H]1CO | i | i | 75 | i | 6.6µM
COc1ccc(Nc2nc(N)nc(CN(C)C3CCCCC3)n2)cc1 | i | nt | 56 | i | i
O=C(Nc1nc2ccccc2s1)c1cc(-c2ccccc2)on1 | nt | nt | nt | nt | i
O=C(C[C@@H]1C=C[C@@H](NC(=O)c2ccccc2)[C@@H](CO)O1)NCCc1ccncc1 | i | i | i | i | nt
C[C@@H]1CN([C@H](C)CO)C(=O)c2cc(N(C)C)ccc2O[C@@H](C)CCCCO[C@@H]1CN(C)C(=O)Nc1ccc(F)cc1 | i | i | i | i | nt
O=C(Nc1nc(-c2ccccn2)cs1)C1COc2ccccc2O1 (configuration not stated) | i | i | 71 | i | 29µM
COc1cccc(CNC(=O)COC(=O)c2ccc(C(=O)c3ccccc3)cc2)c1 | i | i | 55 | i | i
O=C1CN(C(=O)c2ccccc2F)c2ccccc2N1 | i | nt | i | i | nt
COc1cc(/C=N/NC(=O)CSc2n[nH]c(=O)[nH]c2=O)cc(OC)c1O | nt | i | 57 | nt | i
O=C(N[C@@H]1CC[C@H](CCn2cc(-c3ccccn3)nn2)O[C@H]1CO)c1ccccc1 | i | i | 76 | i | 60µM
COc1ccc([Si](C)(C)[C@H]2[C@H](CCO)O[C@@]3(C(=O)N4c5c(cc(OC)cc53)C(C)=CC4(C)C)[C@@H]2C)cc1 | nt | i | i | i | nt
O=C(N[C@H]1CC[C@H](CCn2cc(-c3ccccn3)nn2)O[C@H]1CO)c1ccccc1 | i | i | 54 | i | i
O=C(C[C@H]1C=C[C@H](NC(=O)C2CC2)[C@@H](CO)O1)Nc1nccs1 | i | i | i | i | nt
O=C(C[C@H]1C[C@@H]2c3cc(NC(=O)Nc4ccccc4F)ccc3O[C@@H]2[C@H](CO)O1)NC1CCCC1 | i | i | i | i | nt
O=C(Nc1cccc(F)c1)c1cccnc1NCCc1ccccc1 | nt | nt | + | nt | i
CCOc1cc(C(=O)NC2CC(C)(C)NC(C)(C)C2)cc(OCC)c1OCC | i | i | 53 | i | i
CCc1ccc2c(c1)C1(NN=C(c3ccc(C)cc3)S1)C(=O)N2 (configuration not stated) | nt | nt | 61 | i | 2.8µM
O=C(Cc1cccnc1)N[C@H]1CC[C@H](CCNS(=O)(=O)c2ccccc2Cl)O[C@@H]1CO | i | i | i | i | nt
O=C(N/N=C1/CCS(=O)(=O)c2ccc(F)cc21)c1ccccn1 | nt | i | 52 | nt | i
O=C(CCC(=O)c1cccs1)OCc1nnc(-c2ccccc2)o1 | i | nt | 33 | i | i
CC(C)NC(=O)N1Cc2cc(C(=O)NC3CCC3)nc(-c3cccc(-c4cccnc4)c3)c2[C@@H]1CCO | nt | i | nt | nt | nt
Cc1sc2ncnc(N/N=C/c3ccccc3O)c2c1C | nt | nt | 54 | i | 41µM
Cc1ccc(S(=O)(=O)N(C)C[C@H]2Oc3ccc(NC(=O)CCN4CCOCC4)cc3C(=O)N([C@@H](C)CO)C[C@H]2C)cc1 | i | i | i | i | nt
COc1ccccc1-c1ccc2c(c1)O[C@H](CN(C)S(=O)(=O)c1ccc(F)cc1)[C@H](C)CN([C@@H](C)CO)S2(=O)=O | i | i | i | i | nt

Screening data deposited in PubChem by Broad Institute.
